A selection: hits, their analogues and other compounds. The true share with any hit is near 3.4%.
ADAM17 inh – inhibits human ADAM17 | P78536 | recombinant ADAM17, EDANS/DABCYL FRET peptide cleavage | inhibition, % at 6.95 µM | actives 0.83% (n = 370,000) | AID 720648;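 active = inhibition above the mean of compounds lying between control limits plus 3 SD, set per campaign, cut at about 8.5% in these data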;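 also: 0% = DMSO-only wells as the low control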
PLCg1 inh – blocks human PLC-gamma1 enzyme activity. P19174. purified PLC-gamma1, fluorogenic substrate, fluorescence. inhibition, % at 12.2 µM. actives 0.84% (n = 370,000). AID 720700; in the data active = inhibition above about 9.5%
ADAM10 inh – ADAM10 inhibition, QFRET primary screen. recombinant ADAM10, EDANS/DABCYL FRET peptide cleavage, 3 h. inhibition, % at 7 µM. actives 0.62% (n = 370,000). AID 720582;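 active = inhibition above a per-campaign cutoff equal to the mean of compounds falling between control-based bounds plus 3 SD, cut at about 20% in these data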;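 also: 0% = DMSO wells while the 100% control is not disclosed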
KLK7 zymogen act – activators of human kallikrein-7 zymogen | purified proKLK7, EDANS-DABCYL substrate fluorescence; 100% is mature enzyme control, 0% vehicle | actives 0.9% (n = 370,000) | P49862 | activation, % at 7 µM;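 active = activation above the mean of all tested compounds plus 3 SD, computed per campaign excluding outliers beyond control limits, cut at about 13% in these data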
Target sequence (P49862 whole entry, looked up): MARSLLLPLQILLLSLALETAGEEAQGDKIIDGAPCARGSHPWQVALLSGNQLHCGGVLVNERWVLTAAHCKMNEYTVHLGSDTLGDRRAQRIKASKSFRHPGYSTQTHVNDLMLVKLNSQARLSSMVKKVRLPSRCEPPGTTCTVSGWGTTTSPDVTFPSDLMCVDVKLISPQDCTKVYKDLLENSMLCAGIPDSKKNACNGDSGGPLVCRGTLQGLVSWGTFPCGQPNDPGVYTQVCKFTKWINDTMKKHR
sPLA2-III inh – Blocks human group III sPLA2 activity; Q9NZ20; QFRET BODIPY PC-A2 liposome hydrolysis, fluorescence; inhibition, % at 12.2 µM; actives 0.56% (n = 370,000); AID 743126;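 active = inhibition above mean plus 3 SD of compounds lying within the high and low control bounds, cut at about 19% in these data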;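 also: 0% = median of test compound wells and 100% = no enzyme DMSO wells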
PLCb3 inh – blocks human PLC-beta3 enzyme activity; inhibition, % at 12.2 µM; actives 0.18% (n = 370,000); Purified PLC-beta3, fluorogenic substrate, fluorescence; Q01970; AID 720704; in the data active = inhibition above about 11%;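 also: 0% = median of compound wells on plate and 100% = full blocker control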
ADAM10 confirm – confirmation of inhibitors of human ADAM10; shares compounds with ADAM10 inh; ADAM10 QFRET peptide cleavage, EDANS fluorescence; inhibition, % at 6.95 µM; actives 1% (n = 2,100);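 active = inhibition above about 20% chosen separately for each screening run, limit read from the data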;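 also: 0% = DMSO wells and 100% = marimastat wells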
ADAM17 counter – ADAM17 inhibition, counter-screen for ADAM10 exosite hits. shares compounds with ADAM10 inh. ADAM17 QFRET peptide cleavage, EDANS fluorescence. inhibition, % at 6.95 µM. actives 0.5% (n = 2,100). AID 743214;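 active = mean triplicate inhibition above the solvent-only control wells' mean plus 3 SD, cut at about 12% in these data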;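 also: 0% = DMSO wells and 100% = marimastat wells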
* = called active by the depositor; i = inactive; nt = no result given.

SMILES	ADAM17 inh	PLCg1 inh	ADAM10 inh	KLK7 zymogen act	sPLA2-III inh	PLCb3 inh	ADAM10 confirm	ADAM17 counter
O=C(Nc1ccccc1N1CCCC1)c1ccccc1Cl	3	3	23*	0	4	4	0	0
Nc1ccc2c(c1)Nc1ccccc1CC2	4	-11	24*	0	18	-19	0	1
O=C(NCCNc1ccc([N+](=O)[O-])cc1C(F)(F)F)c1cccc(F)c1	-2	5	20*	0	7	0	1	0
Cc1ccccc1NC(=O)Cc1nc(COC(=O)c2nc(Cl)ccc2Cl)cs1	-2	-2	-6	0	-44	-5	nt	nt
CCN1CCN(C(c2cccs2)C(C)NC(=S)NC2CCCCC2)CC1 (stereo not given)	-3	-1	-6	0	12	-6	nt	nt
Cc1ccc(NC(=O)C2CCN(c3ncnc4sc(C)c(C)c34)CC2)cc1S(=O)(=O)N(C)C	5	-8	22*	1	-25	-11	7	2
CC(=O)N1CCc2cc(S(=O)(=O)NCCC(=O)N(C)Cc3ccccc3F)ccc21	-3	1	-13	0	6	-5	nt	nt
O=C1CC(c2ccccc2Oc2cccc(Cl)c2)C(n2cncn2)C(=O)C1C1NCCc2ccccc21 (stereo not given)	0	-6	23*	0	-35	-12	-1	-1
COC(=O)[C@]12C[C@H](CC(=O)NCc3cccc4ccccc34)C(=O)N(Cc3ccccc3)C1=C[C@H](C1CCCC1)O[C@@H]2C	1	1	5	1	-18	0	nt	nt
CCCCOc1cccc(C(=O)Nc2ccc(S(=O)(=O)Nc3nnc(CC)s3)cc2)c1	1	3	21*	0	-118	-5	1	0
CC1(Cc2ccc(Cl)c(Cl)c2)C(=O)Nc2ccc(S(=O)(=O)NC3CCCCC3)cc21 (stereo not given)	8	1	20*	1	-30	1	13	3
O=C1C2C(C(=O)N1/N=C/c1cc([N+](=O)[O-])ccc1O)C1C=CC2C12CC2 (stereo not given)	0	-1	5	0	5	-2	nt	nt
C#CCNC(=O)C[C@H]1C[C@@]2(C(=O)OC)C(=C[C@H](COCc3ccccc3)O[C@@H]2C)N(Cc2cccc3ccccc23)C1=O	0	-1	3	1	-10	0	nt	nt
O=[N+]([O-])c1ccc(OC[C@@H](O)CN2CCC(C(O)(c3ccccc3)c3ccccc3)CC2)c(Cl)c1	7	9	7	1	-8	2	nt	nt
O=c1ccc2cc(O)c(O)cc2o1	i	i	i	-56	-6	i	nt	nt
Cc1ccc(N2CCN(CC3CC=CCC3)CC2)cc1 (stereo not given)	-2	0	4	0	10	-3	nt	nt
O=C(O)c1ccccc1NS(=O)(=O)c1cccc2cccnc12	0	8	22*	0	-6	11*	-1	0
COc1cc(NC(=O)C2CCCN(S(=O)(=O)c3ccccc3)C2)cc(OC)c1 (stereo not given)	3	1	-1	0	-17	0	nt	nt
COc1cccc(CN2C(=O)[C@H]3Cc4c([nH]c5ccccc45)C(C)(C)N3C2=O)c1	5	-4	21*	1	-22	-5	3	1
ON=C1c2ccccc2-c2ccc(Br)cc21	8	3	26*	1	-42	1	2	1
CCN1C(=O)[C@H]2[C@@H](c3ccc(-c4cccc(Cl)c4)cc3)N[C@@](C)(C(=O)OC)[C@H]2C1=O	5	-3	24*	0	-35	2	-1	0
C#CCN(C[C@@H]1[C@@H](OC(=O)NCc2ccc(OC)c(OC)c2)[C@@H](OC(=O)NCc2ccc(OC)c(OC)c2)Cn2c(=O)n(CCCCCC)c(=O)n21)S(=O)(=O)c1ccc(C)cc1	9	0	21*	1	-20	2	12	3
O=c1[nH][nH]c2c1C(c1ccc(F)cc1)OC(CCc1ccccc1)C2 (stereo not given)	7	8	20*	0	-51	1	3	1
O=S(=O)(c1ccc(OC(F)(F)F)cc1)N1CCC(O)(c2cccc(C(F)(F)F)c2)CC1	7	4	21*	0	8	-12	5	1
COCCN=C1Sc2ccccc2[C@@H]2C[C@H]3[C@H](CON3C)CN12	-1	0	-9	0	-2	4	nt	nt
SMILES	ADAM17 inh	PLCg1 inh	ADAM10 inh	KLK7 zymogen act	sPLA2-III inh	PLCb3 inh	ADAM10 confirm	ADAM17 counter
Cn1cnnc1SCC(=O)NNC(=O)c1ccc([N+](=O)[O-])cc1	1	2	0	-1	0	0	nt	nt
OC(c1ccc(Cl)c(F)c1)c1ncc(-c2ccc(Cl)cc2)[nH]1 (stereo not given)	7	2	20*	-1	-13	1	3	1
OC(c1cccc(F)c1)c1ncc(-c2ccc(Oc3ccccc3)cc2)[nH]1 (stereo not given)	7	-13	23*	1	-10	-14	10	3
Cc1cc(C)c(OCC(=O)Nc2cccc(NC(=O)c3ccco3)c2)c(Br)c1	8	0	21*	0	-27	-5	6	2
CCCCNC(=O)C[C@H]1C[C@@]2(C(=O)OC)C(=C[C@H](C(C)C)O[C@@H]2C2CC2)N(Cc2ccccc2)C1=O	-2	-3	-7	0	-1	1	nt	nt
Cc1ccc(CSc2nnc(-c3ccccc3)n2Cc2ccco2)cc1	0	0	2	0	-7	0	nt	nt
Cc1ccc(N=C(NO)c2nonc2N)c(C)c1	5	0	-2	0	-13	1	nt	nt
CC(=O)c1ccc(NC(=O)Nc2ccc(NS(=O)(=O)c3ccc(C)cc3)cc2)cc1	7	1	24*	0	-60	1	6	1
O=C(OCc1cn(Cc2c(F)cccc2F)nn1)N1CCCC1	-1	3	1	0	1	2	nt	nt
COc1ccc(/C=C(/C(=O)Nc2ccccc2C(=O)N2CCCC2)c2ccccc2)cc1	4	8	12	0	-1	1	nt	nt
CN(CC(=O)Nc1ccc(Cl)c(C(F)(F)F)c1)C(=O)Cc1c[nH]c2ccccc12	-4	-4	25*	0	-131	-2	1	0
CCOC(=O)CC[C@H]1CC[C@]2(CCCN(C3CCCCC3)C2)O1	-1	-2	-5	0	4	1	nt	nt

High-throughput results deposited in PubChem by The Scripps Research Institute Molecular Screening Center.
